An excerpt weighted towards active compounds, which were near 2.4% of everything screened.
FEN1 inh – inhibitors of human flap endonuclease 1; P39748; Recombinant FEN1 flap cleavage, fluorescence, 15 min; Potency, µM (series often up to 114 µM), usual class: inhibitors; 390,000 tested, 0.35% active; note: nearly all actives have a fitted effect of over 65% in size
Target sequence (P39748 whole entry, looked up): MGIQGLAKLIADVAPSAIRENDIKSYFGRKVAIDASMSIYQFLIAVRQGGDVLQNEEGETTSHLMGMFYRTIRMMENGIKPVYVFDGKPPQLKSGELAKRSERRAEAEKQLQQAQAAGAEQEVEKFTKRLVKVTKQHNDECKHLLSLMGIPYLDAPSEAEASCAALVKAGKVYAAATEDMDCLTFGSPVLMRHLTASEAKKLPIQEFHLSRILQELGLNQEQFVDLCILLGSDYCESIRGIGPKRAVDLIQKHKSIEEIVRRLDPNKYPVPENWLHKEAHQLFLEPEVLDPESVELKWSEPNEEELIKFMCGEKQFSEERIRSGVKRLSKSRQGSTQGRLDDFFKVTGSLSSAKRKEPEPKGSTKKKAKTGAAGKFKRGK
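With each library titrated from low to high concentration, compounds met 10 nM FEN1 for 15 min at room temperature before 50 nM substrate was added; readings at 0 and 15 min fed four-parameter Hill curve fits.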
POLB inh – blocks human DNA polymerase beta activity. Potency, µM (titrated, usually from 114 µM), actives largely listed as inhibitors. P06746. AID 485314. Pol beta primer extension/strand displacement, fluorescence kinetic. 340,000 tested, 1.3% active
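Kinetic readout of DNA synthesis with strand displacement by Pol beta. Compound and 10 nM enzyme sit 15 min at room temperature; 50 nM substrate starts the reaction, read immediately and at 10 min.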
POLI inh – blocks human DNA polymerase iota activity; 390,000 tested, 1% active; AID 588590; Potency, µM (series often up to 115 µM), most hits filed as inhibitors; Pol iota fluorescent replication assay, 10 min
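Fluorescent replication assay read twice, at 0 min and 10 min after adding 50 nM (final) substrate. Enzyme (10 nM) and compounds were first incubated 15 min at room temperature; enzyme-free buffer wells were negative controls.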
WRN helicase inh – inhibitors of human WRN helicase; WRN helicase unwinding, fluorescent forked duplex, kinetic; AID 651768; Potency, µM (titrated, usually from 114 µM), most hits filed as inhibitors; 360,000 tested, 0.46% active; note: nearly all actives have a fitted effect of over 55% in size
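Primary qHTS, 1536-well format. 20 nM WRN + compound, 15 min RT; start with 100 nM forked fluorophore/quencher duplex, 2 mM ATP (final); kinetic read ex 525/em 598 nm.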
POLK inh – inhibitors of human DNA polymerase kappa | purified Pol kappa, fluorescent DNA synthesis assay, 10 min | Potency, µM (top dose mostly 107 µM), hits mostly inhibitors | 400,000 tested, 0.53% active
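Activity was followed as the change in fluorescence between reads at 0 and 10 min after starting the reaction with 50 nM substrate. Beforehand, 10 nM polymerase had been preincubated with compound for 15 min at room temperature.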
Pol eta inh – DNA polymerase eta (human) inhibition; 390,000 tested, 1.2% active; recombinant Pol eta, fluorescent DNA replication assay; AID 588591; Potency, µM (series often up to 114 µM), hits mostly inhibitors
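Fluorescent replication assay: 50 nM final substrate added after a 15 min room-temperature compound preincubation with 10 nM enzyme. Signal taken at 0 min and again at 10 min.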
Of the large screens only hits and unclear results are named; the others gave an inactive call. Calls come from the whole dose curve; as a rule, active = well fitted curve in the direction sought with a large enough effect; inconclusive = small, poorly fitted or top-dose-only effect, or another doubt; inactive = no such curve, though single readings can be large; an effect the other way counts as inactive or inconclusive.

Cc1cc(N2CCN(c3cccc(C)c3C)CC2)n2cnnc2n1	POLB inh 0.16µM, POLI inh inconclusive (no result: WRN helicase inh)
CCOC(=O)c1ccccc1NS(=O)(=O)c1ccccc1	none
CCNc1ncc2nc(-c3cccs3)c(=O)n(Cc3ccc(F)cc3)c2n1	none (no result: FEN1 inh, POLB inh, POLI inh, WRN helicase inh, Pol eta inh)
O=C(c1cnn2c(C(F)F)cc(C3CC3)nc12)N1CCCC1	none
COc1cc(OC)c(/C=C/c2cc3c4ccccc4ccc3[n+](C)c2)c(OC)c1	FEN1 inh inconclusive (no result: POLB inh, WRN helicase inh, Pol eta inh)
Clc1cccc[n+]1CCc1ccccc1	none (no result: POLB inh, WRN helicase inh, Pol eta inh)
CC1=C(c2ccc(F)cc2)S(=O)(=O)N=C1N1CCC(C(=O)NCCc2ccco2)CC1	POLB inh 25µM (no result: WRN helicase inh, Pol eta inh)
Cc1ccc(S(=O)(=O)NCCc2nnc3ccc(SCc4ccccc4F)nn23)cc1	none (no result: WRN helicase inh)
O=C(CC1NCCNC1=O)Nc1ccccc1F (configuration not stated)	none (no result: WRN helicase inh)
CCOc1ccc(N=C2NC(=O)S/C2=C\c2ccc(OC)cc2)cc1	POLB inh 10µM, POLI inh inconclusive
COc1ccc(-c2c3c(=O)n(C)c(=O)n(C)c3c3c(-c4ccccc4)nc4ccccc4n23)cc1	none (no result: WRN helicase inh)
Nc1cccn2c(-c3ccc(Cl)c(Cl)c3)cnc12	POLI inh 12.6µM
COc1cc2nc(Nc3ccc(C)c(C)c3)nc(N)c2cc1OC	FEN1 inh inconclusive, POLB inh inconclusive, WRN helicase inh inconclusive, Pol eta inh inconclusive
Cc1cc2nc(-c3ccc(SCc4ccccn4)nc3)[nH]c2cc1C	POLB inh inconclusive, POLI inh 44.7µM, WRN helicase inh inconclusive
COC(=O)C1=C(CSc2nc3c(cc2C#N)CN(C)CC3)OC(N)=C(C#N)C1c1ccc(F)cc1 (configuration not stated)	POLB inh inconclusive, POLI inh 14µM, WRN helicase inh inconclusive, POLK inh 71µM, Pol eta inh inconclusive
CCC1(c2ccc(O)cc2)NC(=O)N(C)C1=O (configuration not stated)	none (no result: FEN1 inh, POLB inh, POLI inh, WRN helicase inh, Pol eta inh)
CSc1nsc(/C=C/Nc2ccc(F)cc2)c1C#N	POLI inh inconclusive
Cc1nc(-c2ccccc2)sc1-c1ccc(SCC(=O)Nc2cccc(C(F)(F)F)c2)nn1	none (no result: WRN helicase inh)
O=C1NC(=S)SC1=Cc1cc(Br)ccc1O	FEN1 inh inconclusive, POLI inh inconclusive, WRN helicase inh inconclusive, Pol eta inh 50µM (no result: POLB inh)
COc1cc(NS(=O)(=O)c2cc(NC(C)=O)ccc2OC)c(OC)cc1NC(=O)c1ccccc1	POLI inh inconclusive, Pol eta inh 45µM (no result: POLB inh)
Cc1cccc(NC(=O)C2CCCN2S(=O)(=O)c2ccc3nc(-c4ccccc4)[nH]c3c2)c1 (configuration not stated)	POLB inh inconclusive, POLI inh inconclusive, POLK inh inconclusive, Pol eta inh 79.4µM (no result: WRN helicase inh)
Cc1ccc(SCC(Cc2ccccc2)N2CCN(C)CCC2=O)cc1 (configuration not stated)	none (no result: POLB inh, WRN helicase inh, Pol eta inh)
C=CCNS(=O)(=O)c1cc2c3c(c1)CCN3C(=O)CC2	FEN1 inh inconclusive, POLI inh 28µM, POLK inh 79µM
Cc1cc(-c2sccc2Br)nc(-n2cccc2)n1	POLI inh inconclusive, POLK inh 79µM
COc1ccc(C#Cc2c(-c3ccc(OC)cc3)oc3ccc(-c4ccc(OC)cc4)cc23)cc1	none (no result: POLB inh)
O=C(CNS(=O)(=O)c1ccc(Br)cc1)OCc1cc(=O)n2cc(Br)ccc2n1	POLB inh 35.5µM (no result: FEN1 inh, POLI inh, WRN helicase inh, POLK inh, Pol eta inh)
CCCOC(=O)CSC1=C(C#N)C(c2ccccc2OCC)C(C#N)C(=O)N1 (configuration not stated)	POLB inh inconclusive, POLI inh inconclusive
CCOc1ccccc1NC(=O)CCNS(=O)(=O)c1ccc(NC(C)=O)cc1	none
COc1ccc2nc(N=Nc3ccc(O)c4ccccc34)sc2c1	POLB inh 45µM, Pol eta inh inconclusive
O=C(COc1ccc2c(-c3ccccc3)cc(=O)oc2c1)N[C@H](Cc1c[nH]c2ccccc12)C(=O)O	Pol eta inh inconclusive
Cc1cc(S(=O)(=O)N2CCCC2)ccc1OCC(=O)NCc1ccco1	POLB inh 25µM, POLI inh inconclusive
Cc1cc(C)n(CCc2nc(-c3cc4ccccc4o3)cs2)n1	none
C/C(=N/Nc1ccccc1C(=O)O)c1cccs1	none
O=C(CCCc1ccccc1)NC1CC(=O)N(c2ccc(Cl)cc2)C1 (configuration not stated)	none (no result: WRN helicase inh)
O=C(NNC(=O)C1CC(c2cccs2)=NO1)Nc1ccc(Cl)cc1 (configuration not stated)	POLB inh 45µM, POLI inh inconclusive
O=C(CSc1c2c(nc3ccc(Cl)cc13)CCCC2)N1CCN(C(=O)c2ccco2)CC1	POLI inh 20µM, POLK inh inconclusive (no result: POLB inh)
Cc1oc(-c2ccccc2Cl)nc1CSCC(=O)N1CCCC1	POLB inh 79µM
CCCCN(CCCC)c1ccc(Cn2ccc3ccccc32)cc1	none (no result: POLB inh, WRN helicase inh, Pol eta inh)
CCN1CCN(C(=O)c2cc(-c3ccco3)nc3ccccc23)CC1	POLI inh 40µM, POLK inh inconclusive, Pol eta inh 35µM (no result: POLB inh)
COc1ccc(-n2c(SCC(=O)O)nc3sc4c(c3c2=O)CCCC4)cc1	none
Cn1c(N=Nc2ccc(N3CCOCC3)cc2)[n+](C)c2ccccc21	FEN1 inh 56.2µM, WRN helicase inh 44.7µM
CN(C)c1ccc(/C=C/c2ccnc3c(Cl)ccc(Cl)c23)cc1	POLI inh inconclusive (no result: POLB inh, WRN helicase inh, Pol eta inh)
C=C(C)C1CC=C(C)/C(=N/NC(=O)CNc2ccc(OCC)cc2)C1 (configuration not stated)	POLI inh 89µM
COC(=O)C1=C[C@@H](C(=O)OC)[C@@H]2C3=C(C(=O)[C@@]2(C)NC(=O)c2ccccc2)[C@H](C)[C@@H]2C(=O)N(Cc4ccccc4)C(=O)[C@@H]2[C@@H]3C1	none (no result: POLB inh, WRN helicase inh, Pol eta inh)
CC(C)CCn1c(SCC(=O)N2CC(=O)Nc3ccccc32)nc2scc(-c3cccs3)c2c1=O	POLB inh 22µM, POLI inh inconclusive, POLK inh inconclusive, Pol eta inh inconclusive

Screening results from PubChem.
